This is an account of results in PMC5515408, “Sequence-specific DNA binding by MYC/MAX to low-affinity non-E-box motifs”.

Over roughly 4,500 sequences, “log2 normalized fluorescence” has its median near -0.34; the highest 2% begin near 3.3. Many of the other results were omitted from the sample, so the highest values are more common in it than they were.

Chain of MAX:MAX (p21) (P61244 other isoform, or with tags, fused parts or gaps): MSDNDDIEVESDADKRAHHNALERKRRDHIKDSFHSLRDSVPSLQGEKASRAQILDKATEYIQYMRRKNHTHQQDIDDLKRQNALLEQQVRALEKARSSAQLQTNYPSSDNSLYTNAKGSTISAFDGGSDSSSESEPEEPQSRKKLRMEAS

This test concerns the target MAX:MAX (p21) (human, UniProt P61244-2 1-151). Nature of the test: protein-binding microarray (anti-MAX antibody); PBM: 15 mM Tris-HCl pH 7.5, 100 mM KCl, 0.075% NP40, 7.5 mM beta-mercaptoethanol, 375 ng/ul BSA, 8 ng/ul poly(dA-dT):(dA-dT), 550 ng complex, 60 min, room tempe; high values mean tight binding. Particulars: protein: recombinant; tags: 6xHis; chain copies: 2; label: 3' end of printed strand (linker) attached to glass slide; dsDNA, one strand shown. The method, boiled down:
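Binding is reported as log2 normalized fluorescence. Recombinant His-tagged human MYC:MAX or MAX:MAX dimers expressed in E. coli (550 ng) were incubated with a custom Agilent glass array for 60 min at room temperature in Tris-KCl buffer, pH 7.5, containing NP40, BSA and poly(dA-dT) competitor. The array carried ~5000 unique 12-nt sequences, each spotted in triplicate and made double-stranded by primer extension, and bound protein was detected with anti-MAX and secondary antibodies and scanned at 543 nm.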
In the case of “CCGGCTGACACGTGGAGTTAATAGCTAAGATTACTATATCGACG”, the binding signal was 2.99 log2 normalized fluorescence.
For “CCGGCTTAAACGTGTTATTAATAGCTAAGATTACTATATCGACG”, the binding signal is 2.7 log2 normalized fluorescence.
“CCGGCACCCACGTGGTATTAATAGCTAAGATTACTATATCGACG”: the binding signal is 3.35 log2 normalized fluorescence.
As for “CCGGCCAACACGTGGTATTAATAGCTAAGATTACTATATCGACG”, the figure is 3.22 log2 normalized fluorescence.
With “CCGGCGCACACGTGCTATTAATAGCTAAGATTACTATATCGACG”, the binding signal is 3.04 log2 normalized fluorescence.
Take “CCGGCTTGCACGTGGTTTTAATAGCTAAGATTACTATATCGACG”: the binding signal was 3.23 log2 normalized fluorescence.
Take “CCGGCTGACACGTGCGCTTAATAGCTAAGATTACTATATCGACG”: the binding signal was 3.16 log2 normalized fluorescence.
As for “CCGGCTGCCACGACGTATTAATAGCTAAGATTACTATATCGACG”, the figure is 1.79 log2 normalized fluorescence.
With “CCGGCCGACACGGCGTATTAATAGCTAAGATTACTATATCGACG”, the binding signal was 0.94 log2 normalized fluorescence.
For “CCGGCTTACACGTGATATTAATAGCTAAGATTACTATATCGACG”, the binding signal is 3.31 log2 normalized fluorescence.
Regarding “CCGGCTGACACGTGGCTTTAATAGCTAAGATTACTATATCGACG”, the binding signal was 3.04 log2 normalized fluorescence.
For “CCGGCTGACACGTGGGTTTAATAGCTAAGATTACTATATCGACG”, the binding signal is 3.39 log2 normalized fluorescence.
For the sequence “CCGGCTGACACGTAGCTTTAATAGCTAAGATTACTATATCGACG”, the binding signal was 1.51 log2 normalized fluorescence.
As for “CCGGCTCACACCTCGTATTAATAGCTAAGATTACTATATCGACG”, the figure is 2.28 log2 normalized fluorescence; as for “CCGGCGTACACGTGGTCTTAATAGCTAAGATTACTATATCGACG”, 3.35 log2 normalized fluorescence.
In the case of “CCGGCCTTCACGTGGTATTAATAGCTAAGATTACTATATCGACG”, the binding signal was 3.1 log2 normalized fluorescence.
With “CCGGCTCACACGTGGGCTTAATAGCTAAGATTACTATATCGACG” the figure was 3.27 log2 normalized fluorescence; with “CCGGCCGACACATGGTTTTAATAGCTAAGATTACTATATCGACG”, 3.32 log2 normalized fluorescence.
As for “CCGGCTGACACGTGCGATTAATAGCTAAGATTACTATATCGACG”, the figure is 3.02 log2 normalized fluorescence; as for “CCGGCTGAAAGATGGTATTAATAGCTAAGATTACTATATCGACG”, -0.31 log2 normalized fluorescence.
Regarding “CCGGCTGTCACGTGGAATTAATAGCTAAGATTACTATATCGACG”, the binding signal is 3.19 log2 normalized fluorescence.
For “CCGGCTGAGGCGTCGTATTAATAGCTAAGATTACTATATCGACG”, the binding signal is -0.641 log2 normalized fluorescence.
As to “CCGGCATCCACGTGGTATTAATAGCTAAGATTACTATATCGACG”, the binding signal is 3.28 log2 normalized fluorescence.
As for “CCGGCTGACCTGTGGTATTAATAGCTAAGATTACTATATCGACG”, the binding signal is 0.594 log2 normalized fluorescence.
As for “CCGGCTGACACGTGTTTTTAATAGCTAAGATTACTATATCGACG”, the binding signal was 3.34 log2 normalized fluorescence.
Consider “CCGGCTGACGCCTAGTATTAATAGCTAAGATTACTATATCGACG”, for which the binding signal is -0.368 log2 normalized fluorescence.
With “CCGGCTGACACGTTATATTAATAGCTAAGATTACTATATCGACG” the figure was 2.87 log2 normalized fluorescence.
As for “CCGGCTGACACGTGTAGTTAATAGCTAAGATTACTATATCGACG”, the figure is 3.17 log2 normalized fluorescence; as for “CCGGCCGACACGTGCTATTAATAGCTAAGATTACTATATCGACG”, 3.18 log2 normalized fluorescence; as for “CCGGCCGACACGCGGTTTTAATAGCTAAGATTACTATATCGACG”, 3.18 log2 normalized fluorescence.
Regarding “CCGGCTGACACATGGTTTTAATAGCTAAGATTACTATATCGACG”, the binding signal is 3.37 log2 normalized fluorescence.
Regarding “CCGGCTGACACGTGAAGTTAATAGCTAAGATTACTATATCGACG”, the binding signal is 3.15 log2 normalized fluorescence.
Consider “CCGGCTGACACGTGACTTTAATAGCTAAGATTACTATATCGACG”, for which the binding signal is 3.21 log2 normalized fluorescence.
For the sequence “CCGGCTGATAGTGGGTATTAATAGCTAAGATTACTATATCGACG”, the binding signal is -0.372 log2 normalized fluorescence.
Consider “CCGGCTGACACGTGGGCTTAATAGCTAAGATTACTATATCGACG”, for which the binding signal is 3.35 log2 normalized fluorescence.
As for “CCGGCTGAGCAGGAGTATTAATAGCTAAGATTACTATATCGACG”, the figure is -0.201 log2 normalized fluorescence.
Turning to “CCGGCAAACACGTTGTATTAATAGCTAAGATTACTATATCGACG”, the binding signal was 3.31 log2 normalized fluorescence.
In the case of “CCGGCTGAGGTCTTGTATTAATAGCTAAGATTACTATATCGACG”, the binding signal was -0.72 log2 normalized fluorescence.
As for “CCGGCTATCACGTGGTATTAATAGCTAAGATTACTATATCGACG”, the binding signal is 3.15 log2 normalized fluorescence.
With “CCGGCTGAACAAAGGTATTAATAGCTAAGATTACTATATCGACG” the figure was -0.6 log2 normalized fluorescence.
Consider “CCGGCTGACAACTTGTATTAATAGCTAAGATTACTATATCGACG”, for which the binding signal was -0.311 log2 normalized fluorescence.
With “CCGGCTGACACGTGCACTTAATAGCTAAGATTACTATATCGACG” the figure was 3.13 log2 normalized fluorescence.
Turning to “CCGGCAGACACGAGGTTTTAATAGCTAAGATTACTATATCGACG”, the binding signal is 3.03 log2 normalized fluorescence.
Turning to “CCGGCTGACACGTGCAATTAATAGCTAAGATTACTATATCGACG”, the binding signal is 3.47 log2 normalized fluorescence.
Turning to “CCGGCGCGCACGTGGTATTAATAGCTAAGATTACTATATCGACG”, the binding signal is 3.39 log2 normalized fluorescence.
Turning to “CCGGCGGACACGTGTGATTAATAGCTAAGATTACTATATCGACG”, the binding signal was 3.15 log2 normalized fluorescence.
On to “CCGGCTGAGTCCTCGTATTAATAGCTAAGATTACTATATCGACG”, for which the binding signal was -0.692 log2 normalized fluorescence.
Turning to “CCGGCTGACTAGGCGTATTAATAGCTAAGATTACTATATCGACG”, the binding signal is -0.638 log2 normalized fluorescence.
Regarding “CCGGCTAACACGTGGTATTAATAGCTAAGATTACTATATCGACG”, the binding signal is 3.45 log2 normalized fluorescence.
As for “CCGGCCGTCACGTGGTATTAATAGCTAAGATTACTATATCGACG”, the binding signal was 3.18 log2 normalized fluorescence.
As for “CCGGCTGATCCTACGTATTAATAGCTAAGATTACTATATCGACG”, the figure is -0.737 log2 normalized fluorescence.
Turning to “CCGGCTGACTGGATGTATTAATAGCTAAGATTACTATATCGACG”, the binding signal is -0.202 log2 normalized fluorescence.
“CCGGCCGACACGTCGTATTAATAGCTAAGATTACTATATCGACG”: the binding signal was 2.07 log2 normalized fluorescence.
“CCGGCTGACGATCTGTATTAATAGCTAAGATTACTATATCGACG”: the binding signal was -0.62 log2 normalized fluorescence.
As to “CCGGCCGACACGTGGAATTAATAGCTAAGATTACTATATCGACG”, the binding signal is 3.32 log2 normalized fluorescence.
With “CCGGCTGAACCCAGGTATTAATAGCTAAGATTACTATATCGACG” the figure was -0.34 log2 normalized fluorescence.
For the sequence “CCGGCTGACGTGTGGTTTTAATAGCTAAGATTACTATATCGACG”, the binding signal is 1.65 log2 normalized fluorescence.
As for “CCGGCTGAGCATTTGTATTAATAGCTAAGATTACTATATCGACG”, the binding signal was -0.22 log2 normalized fluorescence.
With “CCGGCTTACACGTGCTATTAATAGCTAAGATTACTATATCGACG” the figure was 3.57 log2 normalized fluorescence; with “CCGGCTAACACGCGGTATTAATAGCTAAGATTACTATATCGACG”, 3.35 log2 normalized fluorescence; with “CCGGCTGATGGGTAGTATTAATAGCTAAGATTACTATATCGACG”, -0.121 log2 normalized fluorescence.
“CCGGCTGAACTCGGGTATTAATAGCTAAGATTACTATATCGACG”: the binding signal is -0.618 log2 normalized fluorescence.
Take “CCGGCTGACACGTGCCTTTAATAGCTAAGATTACTATATCGACG”: the binding signal was 3.18 log2 normalized fluorescence.
With “CCGGCTGAATGTCTGTATTAATAGCTAAGATTACTATATCGACG” the figure was 0.29 log2 normalized fluorescence.
Regarding “CCGGCTCTCACGTGGTATTAATAGCTAAGATTACTATATCGACG”, the binding signal was 3.5 log2 normalized fluorescence.
Consider “CCGGCTGATATTGCGTATTAATAGCTAAGATTACTATATCGACG”, for which the binding signal was -0.611 log2 normalized fluorescence.
As for “CCGGCGACCACGTGGTATTAATAGCTAAGATTACTATATCGACG”, the figure is 3.3 log2 normalized fluorescence; as for “CCGGCTGACACGTGTTCTTAATAGCTAAGATTACTATATCGACG”, 3.35 log2 normalized fluorescence.
Consider “CCGGCTGAAGAGAGGTATTAATAGCTAAGATTACTATATCGACG”, for which the binding signal is -0.631 log2 normalized fluorescence.
As to “CCGGCTGACCCAAGGTATTAATAGCTAAGATTACTATATCGACG”, the binding signal is -0.0673 log2 normalized fluorescence.
Consider “CCGGCTGATGTTTTGTATTAATAGCTAAGATTACTATATCGACG”, for which the binding signal was -0.281 log2 normalized fluorescence.
With “CCGGCTGAACGCAAGTATTAATAGCTAAGATTACTATATCGACG” the figure was 0.234 log2 normalized fluorescence; with “CCGGCTGACACGTGAGGTTAATAGCTAAGATTACTATATCGACG”, 3.37 log2 normalized fluorescence; with “CCGGCTGATCACGTGTATTAATAGCTAAGATTACTATATCGACG”, 3.48 log2 normalized fluorescence.
